Measured values published in PubChem BioAssay (NCATS).
Inconclusive results are not listed. Active and inactive are the calls of the source. Unless noted, calls follow the shape of the dose curve; as a rule, active = well fitted curve in the direction sought with a large enough effect; inconclusive = small, poorly fitted or top-dose-only effect, or another doubt; inactive = no such curve, though single readings can be large; an effect the other way counts as inactive or inconclusive.

Columns and labels:
[1] = target: DNA polymerase III PolC-type (Bacillus subtilis (strain 168)) (UniProt P13267); assay: qHTS Validation Assay for the Inhibitors of DNA Replication in Gram-Positive Bacteria (AID 485295);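 also: PicoGreen fluorescence of double-stranded DNA made on primed circular M13 template; series mostly up to about 57 µM; 0% = DMSO wells and -100% = EDTA-quenched background wells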
Summary of the method: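 Reconstituted B. subtilis Pol III holoenzyme (PolC, beta clamp, SSB, primase) preincubated with compound, then M13Gori single-stranded circular template with dNTPs/NTPs added; room temperature reaction. Stopped with EDTA/PicoGreen; dsDNA fluorescence read, EDTA as full-inhibition control.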

[2] = target: Tumor susceptibility gene 101 protein (Homo sapiens) (UniProt Q99816); assay: qHTS Validation Assay for Iinhibitors of HIV-1 Budding by Blocking the Interaction of PTAP/TSG101 (AID 485342; calls by dose curve; also: 0% is about no effect)
Summary of the method: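 Tsg101 binding domain (10 uM) with FITC-labeled PTAP peptide (50 nM) in HEPES pH 7.5 buffer, 20 min at r.t. with compounds. Binding measured by fluorescence polarization.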

[3] = qHTS Validation Assay to Find Inhibitors of Chronic Active B-Cell Receptor Signaling (AID 485345; active = well fitted curve in the direction sought with a large enough effect in the main read-out, with a control signal flat, not every such curve was filed as active;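 also: 0% = untreated basal cells and 100% = 10 µM MG-132 proteasome inhibitor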)
Summary of the method: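 TMD8 ABC-DLBCL cells stably carrying doxycycline-inducible IkappaBalpha–green luciferase fusion plus unfused red luciferase; compounds 46 uM to 3 nM, 4 h at 37C with doxycycline. Corrected green/red luminescence ratio normalized to 10 uM MG-132 and basal cell wells; curves fitted.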

[4] = target: Beta-2 adrenergic receptor (Homo sapiens) (UniProt P07550); assay: qHTS validation assay of beta-arrestin-biased ligands of beta2-adrenergic receptor (AID 485366); also: 0% is about no effect
Summary of the method: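 Tango cells (recombinant beta2-AR with recombinant beta-arrestin; recruitment releases tTA driving luciferase) were treated with compounds titrated up to 46 microM for 18 hr at 37 degrees C. Luminescence gave %Activity, and concentration-response curves were curve-classified.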

[5] = Quantitative high throughput screen for delayed death inhibitors of the malarial parasite plastid, 96 hour incubation (AID 488745);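 also: luciferase-expressing P. falciparum in erythrocytes at 2% hematocrit and 0.1% parasitemia; series mostly up to about 29 µM; % is scaled to controls: 0 for no effect and ±100 for the full control effect; nearly all actives have a fitted effect of over 70% in size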
Summary of the method: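 Infected erythrocytes were added to compound in Albumax-supplemented RPMI 1640 at 0.1% parasitemia and 2% hematocrit (final), incubated 96 h at 37 C under 5% CO2, then luciferase reagent was added and luminescence measured.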

[6] = Quantitative high throughput screen for delayed death inhibitors of the malarial parasite plastid, 48 hour incubation (AID 488752); also: % is scaled to controls: 0 for no effect and ±100 for the full control effect; nearly all actives have a fitted effect of over 65% in size
Summary of the method: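 Readout is firefly luciferase luminescence from a reporter integrated into the parasite genome, with lower signal taken as inhibited growth. Infected red cells (0.1% parasitemia, 2% hematocrit final) are cultured with compound for one 48 h cycle at 37 C.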

[7] = target: Thioredoxin reductase 1, cytoplasmic (Rattus norvegicus) (UniProt O89049); assay: qHTS Assay for Substrates of Mammalian Selenoprotein Thioredoxin Reductase 1 (TrxR1) (AID 488772);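 also: NADPH fluorescence in the first read after selenite addition and not the 8 min delta; series mostly up to about 57 µM; 0% is about no effect; a drop in NADPH fluorescence below the no-compound background marks a TrxR1 substrate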
Summary of the method: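 Quantitative HTS in Tris-HCl buffer at pH 7.5 with EDTA and Tween-20, using rat TrxR1, 400 uM NADPH and 400 uM selenite (final). A fall in initial NADPH fluorescence relative to background marked substrate behaviour.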

[8] = target: Thioredoxin reductase 1, cytoplasmic (Rattus norvegicus) (UniProt O89049); assay: qHTS Assay for Inhibitors of Mammalian Selenoprotein Thioredoxin Reductase 1 (TrxR1) (AID 488773); details: Potency: inhibition;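 also: drop in NADPH fluorescence over an 8 min run after selenite addition; series mostly up to about 57 µM; % is scaled to controls: 0 for no effect and ±100 for the full control effect; nearly all actives have a fitted effect of over 40% in size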
Summary of the method: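 Steps: enzyme (90 nM) plus NADPH (400 uM final), 5 min at ~22 deg C; compound added, 15 min; selenite (400 uM final) added; fluorescence followed for 8 min. Concentration-response curves derived from the normalized delta values.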

[9] = target: Methanococcus maripaludis chaperonin (MmCpn) (UniProt Q6LX38); assay: High-Throughput Screening for Modulators of Cytosolic Chaperonin Activity: MmCpn Primary Screen (AID 488978);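 also: 50 nM MmCpn enzyme hydrolysing 30 µM ATP at 37 °C; 0% is about no effect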
Summary of the method: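 MmCpn at 50 nM final was preincubated 5 min at RT with compound. ATP was then added at 30 uM final for 10 min at 37 C. ADP formed was detected by Transcreener HTRF (665/590 nm).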

[10] = target: Transient receptor potential cation channel subfamily V member 1 (Homo sapiens) (UniProt Q8NER1); assay: HTS Assay for Compounds that Act as Enhancers of the Vanilloid Receptor 1 (AID 488979); also: 0% is about no effect
Summary of the method: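 TRPV1 cells loaded with Fluo-8 calcium dye; compound added and Ca2+ signal (ex 480/em 520 nm) followed 3 min, then capsaicin at EC20 added and read 2 more min to detect enhancement.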

[11] = target: D(1A) dopamine receptor (Homo sapiens) (UniProt P21728); assay: HTS Assay for Allosteric Agonists of the Human D1 Dopamine Receptor: Primary Screen for Agonists (AID 488981); also: 0% is about no effect
Summary of the method: (§1)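 Tetracycline-induced HEK293 Trex D1 cells with forced coupling to calcium, loaded with no-wash calcium dye; kinetic fluorescence read 180 s after compound addition for agonism, then a further 180 s after an EC20 dopamine challenge for potentiation.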

[12] = target: D(1A) dopamine receptor (Homo sapiens) (UniProt P21728); assay: HTS Assay for Allosteric Agonists of the Human D1 Dopamine Receptor: Primary Screen for Potentiators (AID 488982); also: 0% is about no effect
Summary of the method: as §1

[13] = target: ATP-dependent 6-phosphofructokinase (Trypanosoma brucei brucei) (UniProt O15648); assay: qHTS Assay to Find Inhibitors of T. brucei phosphofructokinase: hit validation (AID 492961);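 also: luminescence reports ADP formed as PFK phosphorylates fructose-6-phosphate with ATP; series mostly up to about 51 µM; % is scaled to controls: 0 for no effect and ±100 for the full control effect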
Summary of the method: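 Inhibition of parasite PFK is measured as reduced ADP formation, quantified via luciferase after ATP depletion. Assay used 0.1 mM ATP, 0.5 mM F6P, 1.25 nM enzyme, 45 min incubation.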

[14] = Validation screen for small molecules that induce genotoxicity in human embryonic kidney (HEK293T) cells expressing luciferase-tagged ELG1 (AID 493106); also: 0% is about no effect
Summary of the method: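 Luminescence from an ELG1-luciferase fusion serves as the read-out, rising when genetic stress elevates ELG1 protein. HEK293T reporter cells (2,000 per well) received 23 nL compound, incubated 16 hr at 37 °C, then ONE-Glo for 30 min at room temperature.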

[15] = Nrf2 qHTS screen for inhibitors: Validation (AID 493153; active = well fitted inhibition curve with a large enough effect in the main read-out, with a control signal flat, not every such curve was filed as active); details: viability change: measured here: cytotoxicity max response
Summary of the method: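 Luminescence from an ARE-firefly luciferase reporter in A549 cells gives Nrf2 inhibition; an earlier CellTiter-Fluor fluorescent read flags cytotoxicity. Cells in 5% FBS OPTI-MEM received compound dilution series for 18-24 h at 37°C.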

[16] = qHTS for Inhibitors of Cell Surface uPA Generation: Validation Assay (AID 493164); also: 0% is about no effect
Summary of the method: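 RAW 264.7 cells (4000/well) were plated overnight, then exposed for 18 h at 37 C, 5% CO2 to compounds in a 7-point 1:5 titration (2.45 nM–38.3 uM final). Intracellular ATP was read by ATP-Lite luminescence.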

[17] = target: Flap endonuclease 1 (Homo sapiens) (UniProt P39748); assay: qHTS Validation Assay for the Inhibitors of Human Flap endonuclease 1 (FEN1) (AID 488816); also: % is scaled to controls: 0 for no effect and ±100 for the full control effect
Summary of the method: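 Human FEN1 (10 nM) preincubated 15 min at room temperature with compounds, then flap DNA substrate added at 50 nM final. Fluorescence read at 0 and 15 min; concentration-response fitted with four-parameter Hill equation.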

[18] = target: M-phase phosphoprotein 8 (Homo sapiens) (UniProt Q99549); assay: qHTS Validation Assay for Inhibitors for MPP8 Chromodomain Interactions with Methylated Histone Tails (AID 488949); also: top concentration of the series differs between compounds; % is scaled to controls: 0 for no effect and ±100 for the full control effect; nearly all actives have a fitted effect of over 55% in size
Summary of the method: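 MPP8 (50 nM) was pre-bound to 50 nM biotinylated H3(1-18)K9me3 peptide in PBS pH 7.4 with 0.01% Tween-20. Compounds were then added for 30 min at room temperature, and complex disruption was read by AlphaScreen with streptavidin donor and nickel-chelate acceptor beads.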

[19] = target: Chromobox protein homolog 1 (Homo sapiens) (UniProt P83916); assay: qHTS Validation Assay for Inhibitors of HP1-beta Chromodomain Interactions with Methylated Histone Tails (AID 488953);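 also: loss of AlphaScreen luminescence from HP1-beta binding biotinylated H3K9me3 peptide; series mostly up to about 110 µM; % is scaled to controls: 0 for no effect and ±100 for the full control effect; nearly all actives have a fitted effect of over 50% in size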
Summary of the method: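 50 nM HP1-beta + 50 nM biotin-H3(1-18)K9me3, PBS pH 7.4, 0.01% Tween-20, 30 min RT; compound added, 30 min RT; AlphaScreen beads 10 ug/mL final, 30 min dark; luminescence read.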

[20] = target: Thyrotropin-releasing hormone receptor (Homo sapiens) (UniProt P34981); assay: qHTS for Small Molecule Agonists and Allosteric Enhancers of Human TRH Receptor: Validation Screen for Agonists (AID 493127;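 active = calcium activation more than 3 SD above the typical response in the agonist read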;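 also: intracellular calcium rise by fluo-8 fluorescence before TRH EC20 addition; 0% is about no effect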); details: TRH receptor agonist cell assay; at 2 µM; stronger effect = higher value
Summary of the method: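 Cells 2000/well, 10% FCS, 18 h 33.5C/5% CO2 → fluo-8 Ca dye, RT 30 min–1.5 h → FDSS baseline 10 × 1 s → compound added → 230 cycles (1 s/cycle) agonist mode. TRH controls.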

Sequence of ATP-dependent 6-phosphofructokinase (Trypanosoma brucei brucei) (O15648 whole entry, looked up): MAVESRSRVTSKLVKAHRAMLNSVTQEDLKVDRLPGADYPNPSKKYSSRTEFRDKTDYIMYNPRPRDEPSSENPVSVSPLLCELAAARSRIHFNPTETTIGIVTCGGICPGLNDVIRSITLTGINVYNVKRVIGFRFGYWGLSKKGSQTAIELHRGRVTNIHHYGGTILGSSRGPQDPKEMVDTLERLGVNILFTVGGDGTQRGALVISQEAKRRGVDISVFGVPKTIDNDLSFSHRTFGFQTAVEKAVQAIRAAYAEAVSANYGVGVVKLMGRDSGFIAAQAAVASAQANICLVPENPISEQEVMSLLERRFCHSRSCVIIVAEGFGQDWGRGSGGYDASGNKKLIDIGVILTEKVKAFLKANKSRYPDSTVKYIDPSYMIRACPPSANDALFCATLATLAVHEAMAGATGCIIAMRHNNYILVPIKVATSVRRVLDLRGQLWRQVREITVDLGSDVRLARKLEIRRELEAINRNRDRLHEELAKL
Sequence of Tumor susceptibility gene 101 protein (Homo sapiens) (Q99816 whole entry, looked up, the tested form may be a part): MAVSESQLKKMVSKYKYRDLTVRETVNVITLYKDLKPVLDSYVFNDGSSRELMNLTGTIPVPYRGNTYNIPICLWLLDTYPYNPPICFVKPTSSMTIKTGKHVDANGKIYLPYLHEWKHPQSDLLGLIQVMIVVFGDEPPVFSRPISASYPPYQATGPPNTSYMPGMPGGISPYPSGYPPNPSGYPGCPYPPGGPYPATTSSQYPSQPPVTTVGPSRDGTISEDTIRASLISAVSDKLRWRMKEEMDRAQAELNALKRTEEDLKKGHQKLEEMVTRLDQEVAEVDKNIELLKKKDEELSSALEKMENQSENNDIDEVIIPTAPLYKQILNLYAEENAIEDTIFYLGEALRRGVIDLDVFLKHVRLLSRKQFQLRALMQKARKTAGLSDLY
Sequence of Transient receptor potential cation channel subfamily V member 1 (Homo sapiens) (Q8NER1 whole entry, looked up): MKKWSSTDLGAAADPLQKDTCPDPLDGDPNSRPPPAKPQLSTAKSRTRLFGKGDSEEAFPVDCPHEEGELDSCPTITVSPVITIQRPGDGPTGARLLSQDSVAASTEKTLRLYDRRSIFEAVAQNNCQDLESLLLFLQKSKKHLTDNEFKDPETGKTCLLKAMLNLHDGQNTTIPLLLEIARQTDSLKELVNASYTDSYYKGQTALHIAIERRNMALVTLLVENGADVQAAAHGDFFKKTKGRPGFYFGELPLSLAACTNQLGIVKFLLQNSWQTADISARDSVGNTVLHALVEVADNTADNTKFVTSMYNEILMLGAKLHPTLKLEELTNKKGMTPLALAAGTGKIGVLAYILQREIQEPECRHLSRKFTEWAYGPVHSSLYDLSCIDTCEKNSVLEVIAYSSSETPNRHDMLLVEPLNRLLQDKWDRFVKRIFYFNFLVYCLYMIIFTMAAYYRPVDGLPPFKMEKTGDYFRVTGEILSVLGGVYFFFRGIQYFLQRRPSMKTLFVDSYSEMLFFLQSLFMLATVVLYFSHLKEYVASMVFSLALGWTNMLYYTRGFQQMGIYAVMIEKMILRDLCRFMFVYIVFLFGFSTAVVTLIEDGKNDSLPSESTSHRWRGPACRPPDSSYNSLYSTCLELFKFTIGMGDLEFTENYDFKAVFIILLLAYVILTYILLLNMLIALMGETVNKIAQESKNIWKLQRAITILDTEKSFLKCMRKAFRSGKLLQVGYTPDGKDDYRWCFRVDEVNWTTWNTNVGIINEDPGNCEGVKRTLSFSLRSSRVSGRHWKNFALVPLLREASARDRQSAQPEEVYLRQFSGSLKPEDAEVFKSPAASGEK
Sequence of M-phase phosphoprotein 8 (Homo sapiens) (Q99549 whole entry, looked up): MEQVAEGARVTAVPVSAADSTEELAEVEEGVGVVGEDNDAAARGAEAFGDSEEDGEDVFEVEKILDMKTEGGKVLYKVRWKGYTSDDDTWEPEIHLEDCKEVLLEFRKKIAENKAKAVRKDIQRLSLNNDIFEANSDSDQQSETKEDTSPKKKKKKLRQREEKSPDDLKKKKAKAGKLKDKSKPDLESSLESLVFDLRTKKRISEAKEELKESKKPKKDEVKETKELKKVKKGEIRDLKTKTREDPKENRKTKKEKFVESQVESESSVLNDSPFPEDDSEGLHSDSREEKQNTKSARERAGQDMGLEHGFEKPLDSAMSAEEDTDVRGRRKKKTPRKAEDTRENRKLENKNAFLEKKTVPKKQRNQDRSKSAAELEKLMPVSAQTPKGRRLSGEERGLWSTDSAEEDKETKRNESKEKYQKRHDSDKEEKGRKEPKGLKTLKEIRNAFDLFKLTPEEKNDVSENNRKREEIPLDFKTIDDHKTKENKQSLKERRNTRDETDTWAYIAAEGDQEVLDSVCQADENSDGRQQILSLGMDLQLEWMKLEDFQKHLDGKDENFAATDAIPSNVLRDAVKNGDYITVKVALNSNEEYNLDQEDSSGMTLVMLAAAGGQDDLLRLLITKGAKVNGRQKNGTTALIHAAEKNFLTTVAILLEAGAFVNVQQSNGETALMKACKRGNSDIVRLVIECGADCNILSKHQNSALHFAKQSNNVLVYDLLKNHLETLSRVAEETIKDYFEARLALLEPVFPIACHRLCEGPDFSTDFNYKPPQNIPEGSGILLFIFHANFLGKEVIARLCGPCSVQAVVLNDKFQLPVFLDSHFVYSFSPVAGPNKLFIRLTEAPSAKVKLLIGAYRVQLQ
Sequence of D(1A) dopamine receptor (Homo sapiens) (P21728 whole entry, looked up): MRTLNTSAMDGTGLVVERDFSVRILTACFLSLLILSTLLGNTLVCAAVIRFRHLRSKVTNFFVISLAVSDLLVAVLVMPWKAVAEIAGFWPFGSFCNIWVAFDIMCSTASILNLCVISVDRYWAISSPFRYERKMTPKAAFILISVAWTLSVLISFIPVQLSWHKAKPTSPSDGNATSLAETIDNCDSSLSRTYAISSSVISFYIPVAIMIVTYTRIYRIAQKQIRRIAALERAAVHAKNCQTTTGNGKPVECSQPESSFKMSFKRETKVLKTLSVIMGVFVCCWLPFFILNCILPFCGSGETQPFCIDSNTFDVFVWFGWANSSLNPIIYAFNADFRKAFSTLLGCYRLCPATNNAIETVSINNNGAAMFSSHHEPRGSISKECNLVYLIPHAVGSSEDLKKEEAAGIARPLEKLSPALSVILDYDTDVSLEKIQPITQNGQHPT
Sequence of Chromobox protein homolog 1 (Homo sapiens) (P83916 whole entry, looked up): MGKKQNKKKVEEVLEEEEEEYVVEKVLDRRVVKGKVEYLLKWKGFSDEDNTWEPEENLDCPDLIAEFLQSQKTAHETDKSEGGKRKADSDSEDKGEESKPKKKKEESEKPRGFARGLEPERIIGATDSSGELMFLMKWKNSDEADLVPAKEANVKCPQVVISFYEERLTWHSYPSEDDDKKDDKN
Sequence of Methanococcus maripaludis chaperonin (MmCpn) (Q6LX38 1-543): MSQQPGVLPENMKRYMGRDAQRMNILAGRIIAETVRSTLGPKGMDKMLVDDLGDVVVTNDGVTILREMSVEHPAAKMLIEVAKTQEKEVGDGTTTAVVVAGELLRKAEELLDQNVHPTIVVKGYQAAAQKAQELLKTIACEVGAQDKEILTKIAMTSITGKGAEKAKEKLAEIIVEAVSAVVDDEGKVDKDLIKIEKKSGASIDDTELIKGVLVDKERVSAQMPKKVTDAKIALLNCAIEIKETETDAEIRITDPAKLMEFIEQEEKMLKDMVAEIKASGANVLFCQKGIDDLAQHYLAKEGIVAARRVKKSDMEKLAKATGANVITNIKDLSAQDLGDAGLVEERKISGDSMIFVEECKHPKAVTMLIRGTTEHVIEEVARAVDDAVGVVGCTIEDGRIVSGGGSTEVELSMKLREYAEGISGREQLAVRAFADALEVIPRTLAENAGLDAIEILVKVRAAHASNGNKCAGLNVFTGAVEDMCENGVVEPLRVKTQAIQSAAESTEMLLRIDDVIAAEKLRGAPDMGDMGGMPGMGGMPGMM
Sequence of Thyrotropin-releasing hormone receptor (Homo sapiens) (P34981 whole entry, looked up): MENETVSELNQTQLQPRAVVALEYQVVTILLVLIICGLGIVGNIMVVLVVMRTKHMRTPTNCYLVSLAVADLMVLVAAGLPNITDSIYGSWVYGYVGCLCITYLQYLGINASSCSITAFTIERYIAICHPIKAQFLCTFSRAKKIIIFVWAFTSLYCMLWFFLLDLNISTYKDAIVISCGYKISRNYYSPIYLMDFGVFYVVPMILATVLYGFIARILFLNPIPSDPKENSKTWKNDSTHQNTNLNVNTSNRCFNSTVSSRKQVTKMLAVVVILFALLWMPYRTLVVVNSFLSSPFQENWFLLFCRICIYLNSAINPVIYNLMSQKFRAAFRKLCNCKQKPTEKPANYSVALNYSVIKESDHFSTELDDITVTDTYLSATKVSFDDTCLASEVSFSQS
Sequence of Thioredoxin reductase 1, cytoplasmic (Rattus norvegicus) (O89049 whole entry, looked up): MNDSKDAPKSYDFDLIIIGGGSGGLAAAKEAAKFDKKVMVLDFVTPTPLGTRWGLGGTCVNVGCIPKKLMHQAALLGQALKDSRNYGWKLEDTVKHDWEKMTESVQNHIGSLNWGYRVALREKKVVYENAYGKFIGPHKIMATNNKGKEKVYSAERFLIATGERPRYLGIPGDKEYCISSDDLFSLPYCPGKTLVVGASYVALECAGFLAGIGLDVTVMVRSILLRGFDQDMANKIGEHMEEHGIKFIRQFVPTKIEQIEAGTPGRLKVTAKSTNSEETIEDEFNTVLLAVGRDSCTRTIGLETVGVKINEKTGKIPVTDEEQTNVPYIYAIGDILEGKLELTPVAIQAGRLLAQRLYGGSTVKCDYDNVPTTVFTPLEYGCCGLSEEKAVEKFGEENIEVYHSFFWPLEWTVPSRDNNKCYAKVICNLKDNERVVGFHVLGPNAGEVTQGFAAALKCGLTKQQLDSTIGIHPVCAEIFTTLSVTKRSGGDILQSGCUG

CC(C)(C)c1ccc(C(O)CCCN2CCC(C(O)(c3ccccc3)c3ccccc3)CC2)cc1 (stereo not given)
-16.1%: viability change [15]
inactive: outcome [1] | outcome [2] | outcome [3] | outcome [4] | Potency [5] | outcome [6] | Potency [7] | Potency [8] | outcome [9] | outcome [10] | outcome [11] | outcome [12] | outcome [13] | Potency [14] | outcome [15] | outcome [16]

O=C1NCC2(CCN(CCc3ccccc3)CC2)O1
1.8%: viability change [15]
inactive: outcome [1] | outcome [2] | outcome [3] | outcome [4] | Potency [5] | outcome [6] | Potency [7] | Potency [8] | outcome [17] | Potency [18] | Potency [19] | outcome [9] | outcome [10] | outcome [11] | outcome [12] | outcome [13] | activation [20] 0.562% | outcome [15] | outcome [16]

CC(=O)c1ccc(S(=O)(=O)NC(=O)NC2CCCCC2)cc1
inactive: outcome [1] | outcome [2] | outcome [3] | outcome [4] | Potency [5] | outcome [6] | Potency [7] | Potency [8] | Potency [18] | Potency [19] | outcome [9] | outcome [10] | outcome [11] | outcome [12] | Potency [14] | activation [20] 0.188% | outcome [15] | outcome [16]
1.61%: viability change [15]

Clc1ccc(Cn2c(CN3CCCC3)nc3ccccc32)cc1
inactive: outcome [1] | outcome [2] | outcome [3] | outcome [4] | outcome [6] | Potency [7] | Potency [8] | outcome [17] | Potency [18] | outcome [9] | outcome [10] | outcome [11] | outcome [12] | outcome [13] | Potency [14] | activation [20] -8.12% | outcome [15] | outcome [16]
1.98%: viability change [15]

Cc1cccc(C)c1OCC(C)N (stereo not given)
-6.18%: viability change [15]
inactive: outcome [1] | outcome [2] | outcome [3] | outcome [4] | Potency [5] | outcome [6] | Potency [7] | Potency [8] | outcome [17] | Potency [18] | Potency [19] | outcome [9] | outcome [10] | outcome [11] | outcome [12] | outcome [13] | Potency [14] | activation [20] 0.438% | outcome [15] | outcome [16]

CCCNC(=O)NS(=O)(=O)c1ccc(Cl)cc1
-0.767%: viability change [15]
inactive: outcome [1] | outcome [2] | outcome [3] | outcome [4] | Potency [5] | outcome [6] | Potency [7] | Potency [8] | outcome [17] | Potency [18] | Potency [19] | outcome [9] | outcome [10] | outcome [11] | outcome [12] | Potency [14] | outcome [15] | outcome [16]

NC(N)=Nc1nc(CSCC/C(N)=N/S(N)(=O)=O)cs1
-0.651%: viability change [15]
inactive: outcome [1] | outcome [2] | outcome [3] | outcome [4] | Potency [5] | outcome [6] | Potency [7] | Potency [8] | outcome [17] | Potency [18] | Potency [19] | outcome [9] | outcome [10] | outcome [11] | outcome [12] | Potency [14] | outcome [15] | outcome [16]

CCN1CCC[C@H]1CNC(=O)c1cc(S(N)(=O)=O)ccc1OC
-14.1%: viability change [15]
inactive: outcome [1] | outcome [2] | outcome [3] | outcome [4] | Potency [5] | outcome [6] | Potency [7] | Potency [8] | outcome [17] | Potency [18] | Potency [19] | outcome [9] | outcome [10] | outcome [11] | outcome [12] | outcome [13] | Potency [14] | activation [20] 1% | outcome [15] | outcome [16]
